Bioassay records deposited in PubChem by National Center for Advancing Translational Sciences (NCATS).
Compounds with a hit are over-represented: about 21% of the library has one in this group of screens.
Pf growth 48h: P. falciparum growth inhibition at 48 hours (one generation). P. falciparum luciferase growth in erythrocytes, 48 h. Potency, µM (series often up to 28.7 µM), usual class: inhibitors. actives 5.9% (n = 310,000). AID 504832
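Parasite viability was followed by luminescence of a genomically integrated firefly luciferase. Cultures held 0.1% parasitemia at 2% hematocrit (final), incubated under 5% CO2 at 37 C.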
Shiga toxin inh: Shiga toxin inhibition | Vero cells, Shiga toxin protein synthesis inhibition reporter | inhibition, % at 38.7 µM | actives 9.2% (n = 290,000); in the data active = inhibition mostly above about 28%, no sharp cut-off; inactive = mostly below about 43%
CHX counter: counter-screen hit for Shiga toxin inhibitors, cycloheximide; actives 12% (n = 300,000); cell reporter, cycloheximide protein synthesis inhibition counterscreen; max response, %; in the data active = max response mostly above about 13%, no sharp cut-off; inactive = mostly below about 14%; also: read at 38.3 µM for the half of the compounds with a filed dose
HCMV antiviral: inhibitors of human cytomegalovirus; HFF cells, HCMV-luciferase reporter, 72 h; active compounds read low; activity change, negative = inhibition, % at 57.5 µM; AID 1259415; actives 4.5% (n = 410,000); in the data active = activity change below about -60%; inconclusive = no clear call, values can overlap the other calls; inactive = above about -39%
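Steps: HFFs plated, 16 h 37C; compounds added; HCMV-luciferase added to MOI 1 PFU/cell; 72 h 37C; OneGlo reagent, 5 min room temperature; luminescence read, normalized to controls.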
HCV inhibitor: inhibitors of hepatitis C virus infection; Huh7.5.1 HCVcc-Cre infection, luciferase reporter, 44 h; AID 651820; Potency, µM (titrated, usually from 41.8 µM), hits mostly inhibitors; actives 3.4% (n = 340,000)
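Infectious HCV cell culture screen: compound-treated cells (1,000/well, pre-plated 4 h) are infected with HCVcc-Cre at roughly 0.5 moi and grown 44 h. Infection is quantified by luciferase signal after 15 min substrate incubation at room temperature.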
Pf growth 96h: inhibits malaria parasite growth, 96 h; AID 504834; actives 6.9% (n = 320,000); Potency, µM (doses to about 28.7 µM), most hits filed as inhibitors; P. falciparum luciferase reporter growth, 96 h
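Readout is luminescence from an integrated firefly luciferase in P. falciparum. Red cells, 2% hematocrit and 0.05% parasitemia final, were cultured with compound through two parasite generations (96 hours) at 37 C, 5% CO2.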
A number is an active result; 0 = inactive; ? = inconclusive; - = no result given; [ ] = dose if it differs, or a comment. Unless noted, calls follow the shape of the dose curve; as a rule, active = well fitted inhibition curve with a large enough effect; inconclusive = small, poorly fitted or top-dose-only effect, or another doubt; inactive = no such curve, though single readings can be large or run the other way.

SMILES | Pf growth 48h | Shiga toxin inh | CHX counter | HCMV antiviral | HCV inhibitor | Pf growth 96h
O=C(NC1CCN(Cc2ccccc2)CC1)c1ccc(S(=O)(=O)NCc2ccco2)cc1 | 0 | 0 | 0 | 0 | 4µM | 0
O=C(c1ccco1)N1CCN(CC(O)COc2ccc3oc4ccccc4c3c2)CC1 (stereo not given) | 0 | 0 | 0 | ? | 13µM | 0
CN(C(=O)c1ccccc1Br)C1CCS(=O)(=O)C1 (stereo not given) | 0 | - | - | 0 | 0 | 0
COc1ccc(NCC(=O)n2c(C)c(C)c3ccccc32)cc1 | 0 | 0 | 0 | 0 | ? | 0
C/C(=N\NC(=O)c1ccccc1)c1ccccc1F | 0 | 87 | 26 | 0 | 0 | 0
CC(C)CN(C(=O)COC(=O)c1c(Cl)ccc(Cl)c1Cl)C1CCS(=O)(=O)C1 (stereo not given) | ? | 0 | 0 | 0 | 0 | 12µM
COc1ccc(Nc2nnc(SCC(=O)NC3CCCC3)s2)cc1 | - | - | - | 0 | - | -
CCN(Cc1ccccc1)C(=O)COC(=O)c1c(C)nsc1NC | ? | - | - | -66 | 11µM | ?
COc1ccc(NC2CCCN(C(=O)c3ccc4[nH]c(C)c(C)c4c3)C2)cc1 (stereo not given) | ? | 0 | 0 | 0 | 0 | 13µM
COC(=O)c1scc(-c2ccc(C)cc2)c1S(=O)(=O)Nc1cc(Cl)ccc1C | - | - | - | 0 | - | -
O=C(N=Nc1c(O)[nH]c2ccc(Br)cc12)c1ccccc1-n1cccc1 | - | 0 | 0 | ? | 17.8µM | ?
O=S(=O)(c1ccc2c(c1)OCCO2)N1CCN(S(=O)(=O)c2cc(F)c(Br)cc2F)CC1 | - | 0 | 0 | - | - | -
O=c1[nH]c(SCc2ccc(Cl)cc2)nc2ccccc12 | ? | 0 | 0 | 0 | 0 | 13µM
CCC(C)(C)C1CCC2(CC1)NC(=O)N(CC(=O)NCCc1c[nH]c3ccccc13)C2=O (stereo not given) | ? | - | - | 0 | 0 | ?
C=CCn1c(SCC(=O)c2ccc(O)c(O)c2)nnc1-c1cccc(Cl)c1 | ? | - | - | 0 | 4µM | 0
CCC1=Nc2cc(C(=O)NC3CCCC3)ccc2Sc2ccc(Cl)cc21 | - | - | - | -70.5 | - | -
CCOc1ccccc1-n1nnnc1SCC(=O)Nc1cc(C)on1 | ? | 0 | 0 | 0 | ? | 0
Nc1ccn(Cc2ccccc2)n1 | 0 | 0 | 0 | 0 | 0 | ?
COc1ccc(N2Cc3ccccc3C2=NC(=O)c2cccc([N+](=O)[O-])c2)cc1 | 0 | 0 | 0 | 0 | 0 | 0
O=C(O)C/C(=C\c1ccc2c(c1)OCO2)c1nc2ccccc2s1 | 0 | 69 | 32 | 0 | 0 | 0
CCC1=Nc2cc(C(=O)NCC3CCCO3)ccc2Sc2ccc(Cl)cc21 (stereo not given) | ? | 0 | 0 | 0 | ? | ?
O=[N+]([O-])c1cccc(/C=N/Nc2nccnc2Cl)c1 | 0 | 77 | 42 | 0 | 0 | 0
Cc1ccccc1C1=CC(=O)CC(C)(C)C1=O | - | - | - | 0 | - | -
COc1ccc(-n2c(=S)[nH]c3cc(C(=O)Nc4ccc(F)cc4)ccc3c2=O)c(OC)c1 | 0 | 0 | 0 | -70 | ? | 0
COc1cc(CN(C)CCc2ccccc2)ccc1OCc1ccccc1 | ? | 0 | 0 | 0 | 3.5µM | ?
SMILES | Pf growth 48h | Shiga toxin inh | CHX counter | HCMV antiviral | HCV inhibitor | Pf growth 96h
COc1cc(-c2nnc3n2CCCCC3)cc(OC)c1OC | 0 | 0 | 0 | 0 | 0 | 0
Cc1cc(C)c2c(=N)c3ccccc3n(CCCCCCCCn3c4ccccc4c(=N)c4c(C)cc(C)nc43)c2n1 | - | - | - | -75 | 0 | -
CNC(=O)c1c(NC(=O)c2nc3ccccc3s2)sc2c1CCC2 | - | 94 | 26 | - | - | 0
COC(=O)C1C/C(=N/NS(=O)(=O)c2ccc(C)cc2)CS1 (stereo not given) | 0 | 0 | 0 | 0 | 0 | 0
CCCN(CCC)C(=O)Cn1c(=O)n(-c2ccc(Cl)c(Cl)c2)c(=O)c2c(C)c(C(=O)N(C)C)sc21 | - | - | - | 0 | - | -
CCCCN(C)C(=O)C1CCN(CCCc2ccccc2)CC1 | 2.3µM | 0 | 0 | 0 | 0 | -
CCOC(=O)[C@@H]1[C@H]2COc3ccc(Br)cc3[C@H]2N2C(=O)N(c3cccc(F)c3)C(=O)[C@]12C | ? | 0 | 0 | 0 | 0 | 13µM
CCOC(=O)c1c(C)nc2sc3c(=O)n(-c4ccc(C(C)=O)cc4)cnc3c2c1-c1ccc(Cl)cc1 | - | 0 | 0 | 0 | 0 | 3.7µM
O=C(COC(=O)/C=C/C(=O)N1CCN(c2ccccc2)CC1)NC(c1ccccc1)c1ccccc1 | 0 | 0 | 0 | 0 | 0 | 0
Oc1c(C(c2ccc(F)cc2)N2CCc3ccccc3C2)sc2ncnn12 (stereo not given) | 0 | 0 | 0 | 0 | 0 | ?
CCCCNc1c(-c2cc3ccccc3o2)nc2nc(C)cc(C)n12 | - | - | - | 0 | - | -
O=[N+]([O-])c1cccnc1NCCNc1ncc(C(F)(F)F)cc1Cl | 0 | 77 | 39 | 0 | 0 | 0
COc1ccc(OCC(=O)NCc2ccc3c(c2)CCN3C(=O)c2ccc(F)cc2)cc1 | - | - | - | 0 | - | -
COCCNC(=O)c1cc2c(s1)-c1ccc(Cl)cc1SC2 | 0 | 91.3 | 43.8 | 0 | ? | 0
Nc1nnc(N2CCCCC2)s1 | ? | 0 | 0 | 0 | 0 | 0
O=C(O)c1ccc(N=Nc2c(O)[nH]c3ccccc23)cc1 | ? | 56.1 | 38.7 | 0 | 0 | ?
O=C(NCCCN=C1NS(=O)(=O)c2ccccc21)c1ccc(F)cc1 | 0 | 0 | 0 | 0 | 0 | 0
O=C(Nc1ccc(F)cc1F)c1ccc(-n2cccn2)nc1 | 0 | 0 | 16 | 0 | 0 | 0
COc1ccc(NC(=O)N(C)C[C@@H]2OCc3ccccc3-c3c(n(C)c4ccccc34)C(=O)N([C@H](C)CO)C[C@H]2C)c(OC)c1 | - | - | - | 0 | - | -
CS(=O)(=O)N1CCc2cc(S(=O)(=O)NCc3ccccc3Cl)ccc21 | - | - | - | 0 | - | -
CSCc1ccc(C(=O)NCCSc2ccc(Br)cc2)cc1 | 0 | 103 | 55 | 0 | 0 | 0
N#CC1=C(N)Oc2c(c(=O)oc3ccccc23)C1c1ccc(OC(=O)N2CCOCC2)cc1 (stereo not given) | 9.3µM | 0 | 0 | 0 | 0 | 12µM
COc1cccc(OC)c1-c1nn(-c2ncc(C(F)(F)F)cc2Cl)c(=O)o1 | 0 | 0 | 0 | 0 | 0 | 0
Cc1ccc(C(=O)c2ncc[nH]2)cc1 | 0 | - | - | 0 | 0 | 0
CCOc1ccc(N2C(=O)CN(CC(=O)OC)C2=S)cc1 | 0 | 0 | 0 | -69 | 0 | 0
SMILES | Pf growth 48h | Shiga toxin inh | CHX counter | HCMV antiviral | HCV inhibitor | Pf growth 96h
Cc1ccc(CN2CCC(NC(=O)c3ccccc3)CC2)cc1 | 0 | 0 | 0 | 0 | 0 | 0
CS(=O)(=O)NCc1ccc(C(=O)NCCOc2ccccc2)cc1 | 0 | 63 | 50 | 0 | 0 | 0
NC(=S)n1[nH]c(-c2ccc([N+](=O)[O-])cc2)c(N=Nc2ccc(O)cc2)c1=O | - | 0 | 0 | 0 | 0 | 0
COc1cc2c(C(=O)N3CCN(c4cccc(C)c4)C(C)C3)cn(CC(C)C)c(=O)c2cc1OC (stereo not given) | - | - | - | 0 | - | -
COC(=O)C1=C(c2ccc(OCc3ccccc3)cc2)C[C@@H]2CC[C@H]1N2C(=O)NC1CCN(Cc2ccccc2)CC1 | 9.3µM | - | - | - | ? | ?
Cc1ccc(-c2cc3c(n2-c2ccc(F)cc2)CC(C)(C)CC3=O)cc1 | - | - | - | 0 | - | -
S=C1NC2(CCCC2)N=C1c1ccccc1 | 0 | 0 | 21 | 0 | 0 | 0
Cc1ccc(S(=O)(=O)N2CCC(C(=O)OCC(=O)N3CCCC(C)C3)CC2)cc1C (stereo not given) | ? | - | - | 0 | 0 | 0
Cc1cccc(NC(=O)C2CCCN(S(=O)(=O)c3ccc4c(c3)CCCC(=O)N4)C2)c1 (stereo not given) | - | - | - | 0 | - | -
O=[N+]([O-])c1ccccc1NCCNc1ncc(C(F)(F)F)cc1Cl | 0 | 121 | 29 | 0 | ? | 0
Cc1cc(C)c(NC(=O)c2cccs2)c(C)c1NC(=O)c1cccs1 | 0 | 0 | 0 | 0 | 0 | 0
Cc1ccc(-n2c(SCCN)nnc2-c2cccc(C)c2)cc1 | 10µM | 0 | 0 | 0 | ? | ?
CCN(CC)S(=O)(=O)c1ccc(C(=O)NCCCN=C2NS(=O)(=O)c3ccccc32)cc1 | ? | 0 | 0 | 0 | ? | 8.3µM
